Compound activity (PubChem BioAssay)
Bead autofluor = flagged as autofluorescent in microsphere protease counterscreen; fluorescence intensity (test concentration not listed); compound autofluorescence counterscreen, microsphere flow cytometry; hits give high values; actives 3.1% (n = 360,000); in the data active means fluorescence intensity above about 16000; inconclusive means no clear call, values can overlap the other calls
BoNT F protease = BoNT/F light chain protease inhibitors, primary screen, biochemical, flow cytometry, MLPCN library. Botulinum neurotoxin type F light chain protease (Clostridium botulinum). Multiplex microsphere protease cleavage assay. inhibition, % at 10 µM. actives 0.22% (n = 360,000). AID 588497, 2011; in the data active means inhibition above about 35%, passing the limit was not always enough; inconclusive means no clear call, values can overlap the other calls; further: plate controls were buffer without enzyme for full effect and enzyme alone for no effect
MazEF act = activators of E. coli MazEF toxin-antitoxin RNase, primary screen, biochemical, fluorescence, uHTS. FAM/BHQ RNA-DNA oligo cleavage fluorescence, 5 h. Endoribonuclease toxin MazF (Escherichia coli (strain K12)), P0AE70. activation, % at 20 µM. AID 504720, 2011. actives 0.32% (n = 350,000); in the data active means activation above about 50%
SSB-PriA inh = inhibitors of Klebsiella pneumoniae PriA binding to SSB C-terminal tail, primary screen, biochemical, AlphaScreen; PriA–SSB C-terminal tail interaction (Klebsiella pneumoniae); AlphaScreen SSBct-PriA binding, biotinylated peptide; inhibition, % at 33 µM; actives 0.6% (n = 430,000); in the data active means inhibition mostly above about 37%, no sharp cut-off; inactive means mostly below about 20%;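 further: plate controls were negative control peptide for no effect and reference peptide for full effect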
Anthrax LF inh2 = Bacillus anthracis LF protease inhibitors, primary screen, biochemical, multiplex microsphere, MLPCN library; actives 0.12% (n = 360,000); inhibition, % at 10 µM; multiplex microsphere protease cleavage assay; Lethal factor (Bacillus anthracis), P15917; further: plate controls were buffer without enzyme for full effect and enzyme alone for no effect
Target sequence (P15917 whole entry, looked up): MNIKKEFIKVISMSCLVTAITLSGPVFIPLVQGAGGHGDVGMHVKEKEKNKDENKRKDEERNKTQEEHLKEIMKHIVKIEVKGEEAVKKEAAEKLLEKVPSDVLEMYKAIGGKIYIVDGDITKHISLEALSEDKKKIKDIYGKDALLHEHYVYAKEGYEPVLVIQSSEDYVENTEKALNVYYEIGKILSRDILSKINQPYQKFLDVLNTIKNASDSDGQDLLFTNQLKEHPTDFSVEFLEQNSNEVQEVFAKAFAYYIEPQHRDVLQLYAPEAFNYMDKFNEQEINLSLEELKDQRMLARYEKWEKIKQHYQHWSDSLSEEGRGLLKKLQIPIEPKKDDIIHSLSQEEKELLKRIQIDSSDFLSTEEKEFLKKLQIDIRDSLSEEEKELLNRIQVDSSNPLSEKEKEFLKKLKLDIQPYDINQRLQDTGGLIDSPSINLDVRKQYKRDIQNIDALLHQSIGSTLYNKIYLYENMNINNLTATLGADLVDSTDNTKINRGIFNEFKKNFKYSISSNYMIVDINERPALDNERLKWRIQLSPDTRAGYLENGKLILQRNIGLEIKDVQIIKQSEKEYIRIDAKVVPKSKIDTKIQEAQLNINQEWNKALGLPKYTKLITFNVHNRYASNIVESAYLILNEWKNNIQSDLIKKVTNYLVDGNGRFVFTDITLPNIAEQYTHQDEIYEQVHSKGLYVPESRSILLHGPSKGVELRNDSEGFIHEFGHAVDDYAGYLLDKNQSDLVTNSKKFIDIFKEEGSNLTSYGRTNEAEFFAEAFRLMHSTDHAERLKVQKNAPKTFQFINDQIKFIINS
BoNT-A LC inh2 = BoNT/A light chain protease inhibitors, primary screen, biochemical, flow cytometry, MLPCN library; multiplex microsphere protease substrate cleavage; inhibition, % at 10 µM; actives 0.17% (n = 360,000); AID 588499, 2011; further: plate controls were buffer without enzyme for full effect and enzyme alone for no effect
The depositor's hits bear a star; ? = inconclusive; nt = not tested or not shown; + = active, no number. Hits are enriched below; roughly 3.3% of the tested compounds scored in any of these assays. Unless noted, no stated cut-off is given here; in the data, active means inhibition above about 30%; inconclusive means no clear call, values can overlap the other calls; inactive means below that.

SMILES	Bead autofluor	BoNT F protease	MazEF act	SSB-PriA inh	Anthrax LF inh2	BoNT-A LC inh2
COc1ccc(-c2cn3c(C)c(C(=O)N(C)c4ccccc4)sc3n2)cc1	nt	nt	nt	38.0*	nt	nt
CCOc1c(OC)ccc2c3c(c(=O)oc12)CCCC3	22747*	2.9	0.1	-1.6	-2.7	1.3
CCc1cc(-c2n[nH]c(=S)n2-c2cccc(C)c2)cs1	18843*	10.8	-4.2	3.7	-8.8	10.9
CCCCn1c(O)c(C(C)=Nc2ccc(OCC)cc2)c(=O)[nH]c1=O	3391	-11.6	-7.5	2.1	-3.1	-0.5
CCOc1ccc(S(=O)(=O)N2CCN(c3ccc4nnc(C)n4n3)CC2)cc1	nt	nt	nt	-3.0	nt	nt
CCC(/C=C1\Sc2ccc(OC)cc2N1CC)=C\c1sc2ccc(OC)cc2[n+]1CCCS(=O)(=O)[O-]	1738	15.7	2.7	nt	48.0*	100.5*
CCOC(=O)C1CCN(C(=O)CCNC(=O)c2cc(OC)c(OC)c(OC)c2)CC1	16426*	-0.6	2.0	-1.2	-4.1	-0.7
COc1nn(C)cc1C(=O)NCc1ccc(C)cc1	nt	nt	nt	-15.0	nt	nt
CCc1ccccc1OCC(=O)NC1CCCC1	23047*	0.2	9.1	-10.1	0.3	1.2
O=C(Cn1cnc2ccccc2c1=O)N1CC(S(=O)(=O)c2ccc(F)cc2)C1	nt	nt	nt	0.0	nt	nt
O=C(NCC1CCN(Cc2cccs2)CC1)Nc1cccc(C(F)(F)F)c1	nt	nt	nt	-9.0	nt	nt
O=C(CSc1ncn(-c2ccccc2)n1)Nc1ccc2c(c1)OCO2	10774	-12.5	0.9	-3.9	-6.2	-1.2
COC(=O)c1ccc(NC(=O)C(=O)NC[C@H](O)c2csc3ccccc23)cc1	nt	nt	nt	-11.0	nt	nt
COc1ccc(N2C(=O)c3cccc4c(N(C)CCO)ccc(c34)C2=O)cc1	4739	?	155.0*	-13.8	5.5	7.1
CN1CCN(S(=O)(=O)c2ccc(NC(=O)c3ccc(F)cc3Cl)cc2)CC1	3183	47.4*	10.0	-14.1	25.7	4.2
COc1ccc(S(=O)(=O)N2CCn3cccc3C2c2ccc(Cl)cc2Cl)cc1 (configuration not stated)	nt	nt	nt	5.0	nt	nt
COc1ccc(N2CC(C(=O)N3C4C=CCC3CC4)CC2=O)cc1 (configuration not stated)	nt	nt	nt	-3.0	nt	nt
Cc1ccc(NC(=O)NC2(C(F)(F)F)Oc3ccccc3O2)cc1[N+](=O)[O-]	nt	nt	nt	16.0	nt	nt
CCCCCOc1ccc(NC(=O)C(=O)NCCCn2ccnc2)cc1	3721	4.7	3.9	-7.8	-0.1	0.6
Clc1ccccc1-c1nn2c(-c3ccccn3)nnc2s1	22234*	-0.4	1.3	-14.9	-1.8	0.1
Cc1ccc(S(=O)(=O)N2CCC(C(=O)N[C@H](C(=O)NCC3CCCO3)C(C)C)CC2)cc1 (some centres not stated)	20985*	-1.0	6.2	-18.7	-1.9	-0.7
O=C(C[n+]1cccc2ccccc21)c1ccc(Br)cc1	8510	?	-35.2	-10.1	16.1	6.9
CC(=O)c1sc(=S)n(-c2ccc(Cl)cc2)c1C	3102	-10.5	2.5	14.4	1.1	-0.6
Cc1ccccc1NC(=O)c1ccccc1O	22757*	0.1	-9.8	-14.6	-1.2	0.4
COc1ccc(CCC(=O)NCCSc2ncc(-c3ccc(OC)cc3)[nH]2)cc1	nt	nt	nt	38.0*	nt	nt
SMILES	Bead autofluor	BoNT F protease	MazEF act	SSB-PriA inh	Anthrax LF inh2	BoNT-A LC inh2
S=C(Nc1ccccc1)Nc1ccc2nc(-c3ccccn3)c(-c3ccccn3)nc2c1	nt	nt	nt	47.2	nt	nt
COC(=O)c1ccc(OCC(O)CN2CCN(c3ccccc3OC)CC2)cc1 (configuration not stated)	nt	nt	nt	-4.0	nt	nt
COC(=O)Cn1cnc2c(C#N)c3n(c2c1=O)CCCCC3	23066*	-0.4	0.7	-8.8	1.0	0.5
CN(C)c1ccc(-c2sc(Nc3ccccc3)n[n+]2-c2ccc(F)cc2)cc1	10058	9.5	-8.0	0.5	25.6	8.2
Cc1cccc(C)c1NC(=O)Cn1nnc(-c2ccc(N3CCOCC3)cc2)n1	20925*	-2.9	-13.6	-1.8	-1.7	-1.7
O=C(Nn1cnc2c(cnn2-c2cccc(Cl)c2)c1=O)c1cccc(Br)c1	nt	nt	nt	-4.0	nt	nt
Cc1c(Cl)ccc2sc(N(CCCn3ccnc3)C(=O)c3ccco3)nc12	nt	nt	nt	69.3*	nt	nt
COc1ccccc1OCC(=O)NCc1ccco1	10212	1.0	-2.8	-15.3	-11.4	-0.4
CC(C)CCNC(=O)C1CC(=O)N(CCc2ccccc2)C1 (configuration not stated)	3663	-14.2	3.1	-14.4	11.6	-0.1
COc1ccc(N(CC(=O)Nc2ccc(S(=O)(=O)N3CCCCC3)cc2)S(C)(=O)=O)cc1OC	19464*	1.4	4.8	9.2	1.3	?
Cc1nc(CC(=O)c2ccc(O)cc2O)cs1	22193*	-11.7	1.9	-21.8	-2.4	?
O=C(CSc1ccc(NC(=O)c2ccccc2)nn1)NCc1ccc2c(c1)OCO2	nt	nt	nt	1.0	nt	nt
C=CCn1c(SCC(=O)c2ccc(F)cc2)nnc1-c1nnc(SCC(=O)c2ccc(F)cc2)n1CC=C	nt	nt	nt	-10.0	nt	nt
CCCCC(=O)Nc1nc(-c2ccc(C)c(C)c2)cs1	nt	nt	nt	-4.0	nt	nt
CCCSc1nc(O)c(CC)c(=O)n1C(C)CC (configuration not stated)	19471*	11.0	-1.1	-7.0	-9.2	?
C=CCOc1ccccc1/C=c1\sc2nc(=O)c(C)nn2c1=O	23330*	3.8	-30.8	nt	2.6	1.2
Cc1cc(C)cc(NC(=O)CSc2nnc(-c3cccn(C)c3=O)n2C)c1	nt	nt	nt	1.0	nt	nt
Cc1ccc2c(c1)c(-c1ccccc1)c(-c1ccccc1)n2CC(O)CNC1CCCC1 (configuration not stated)	nt	nt	nt	61.0*	nt	nt
CCCCC(=O)N1CCN(CC(F)(F)F)CC1	nt	nt	nt	-7.0	nt	nt
CC(/C=N/NC(=O)c1ccncc1)=C\c1ccc(C(C)C)cc1	22320*	0.8	-5.3	nt	0.5	2.7
Cc1ccc(C(C#N)c2ccc3c(C(F)(F)F)cc(C(F)(F)F)nc3n2)cc1 (configuration not stated)	2616	-13.8	5.3	30.1	-4.9	-0.6
COc1ccc(CN(C(=O)Cc2c[nH]c3ccccc23)C(C(=O)NC2CCCCC2)c2ccc(C)o2)cc1 (configuration not stated)	27158*	-8.7	4.0	12.7	-6.1	-6.4
CN(C(=O)CSc1nc2c(c(=O)[nH]1)CCCC2)C1CCCCC1	20234*	3.7	2.3	6.1	-0.7	?
